Laboratory results as given in PubChem BioAssay (Tox21).
Where “and” joins values, the source holds several entries; their conditions need not be identical. Equal values may be shown once. Records with an inconclusive call do not appear. Where a call stands in place of a potency, no number is given. Calls of active or inactive are those of the source. Calls follow the shape of the dose curve; as a rule, active = well fitted activation curve with a large enough effect in the repeat runs; inconclusive = weak or mixed curves; inactive = no such curve, though single readings can be large or run the other way.

target: Nuclear receptor subfamily 1 group I member 2 (Homo sapiens) (UniProt O75469); test: Human pregnane X receptor (PXR) small molecule agonists, qHTS assay (AID 1346982); details: PXR-Luc HepG2, CYP3A4 luciferase reporter, 24 h; series mostly up to 92.4 µM; also: nearly all actives have a fitted effect of over 35% in size
Excerpt: National Center for Advancing Translational Sciences [NCATS]
NIH Chemical Genomics Center [NCGC]
U.S. Environmental Protection Agency [EPA]
National Institutes of Environmental Health Sciences [NIEHS]
National Toxicology Program [NTP]
The human pregnane X receptor (hPXR) regulates the expression of several drug metabolizing enzymes and induction of these proteins is a major mechanism for developing drug resistance in cancer. One such key enzyme catalyzing the drug metabolism is cytochrome P450 3A4 (CYP3A4). Changes in CYP3A4 expression affect drug metabolism, thereby reducing the therapeutic efficacy and altering toxicological response to a drug and which finally causes adverse drug interaction. To screen Tox21 libraries for compounds that activate hPXR-mediated CYP3A4 gene expression, PXR-Luc HepG2 cells were used.
PXR-Luc HepG2 cells were dispensed at 2,000 per well in 5uL of assay medium containing 5% charcoal-stripped FBS into white solid bottom 1536-well plates (Corning Life Sciences, Corning, NY) using a Multidrop Combi (Thermo Scientific, Waltham, MA) dispenser. The assay plates were incubated at 37 C and 5% CO2 for 5hr, and then 23nL of compounds dissolved in DMSO and positive control were transferred using a Pintool station (Wako, San Diego, CA). The assay plates were incubated at 37C and 5% CO2 for 24hr. For luciferase read, 4uL of ONE-Glo reagent (Promega Corporation, Madison, WI) was added to each well of the assay plates using Flying Reagent Dispenser (FRD, Aurora Discovery, San Diego, CA) and incubated the assay plates at room temperature for 30min. The luminescence signal was quantified using a ViewLux plate reader (Perkin Elmer, Shelton, CT).
Potency is read from the fitted curve at half-maximal effect.

Nuclear receptor subfamily 1 group I member 2 (Homo sapiens), sequence (O75469 whole entry, looked up): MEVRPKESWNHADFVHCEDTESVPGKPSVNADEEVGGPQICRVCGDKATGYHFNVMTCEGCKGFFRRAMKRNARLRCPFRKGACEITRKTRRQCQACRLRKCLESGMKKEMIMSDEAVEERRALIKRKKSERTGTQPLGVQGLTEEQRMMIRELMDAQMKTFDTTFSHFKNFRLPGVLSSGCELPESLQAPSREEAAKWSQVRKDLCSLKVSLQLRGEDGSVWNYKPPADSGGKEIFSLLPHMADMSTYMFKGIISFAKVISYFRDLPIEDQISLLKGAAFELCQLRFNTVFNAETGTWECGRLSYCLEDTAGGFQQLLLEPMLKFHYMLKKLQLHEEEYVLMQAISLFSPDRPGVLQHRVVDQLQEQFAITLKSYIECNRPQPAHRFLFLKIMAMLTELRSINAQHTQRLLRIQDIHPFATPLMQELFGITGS

SMILES	Potency
CN(C)C1CCCCC1	inactive
Cc1ccc(Cl)c(O)c1	inactive
CC[C@H](O)C(C[C@H](C)N(C)C)(c1ccccc1)c1ccccc1	inactive
CC(Cc1ccccc1)NCCn1cnc2c1c(=O)n(C)c(=O)n2C (stereo not given)	inactive
CCOC(=O)COc1ccc(Cl)cc1Cl	inactive
O=C(Cl)CCl	inactive
O=c1[nH]oc2c1CCNC2	inactive
O=C(NC(=O)c1c(F)cccc1F)Nc1cc(Cl)c(F)c(Cl)c1F	inactive
CCOP(=S)(OCC)SCCl	inactive
CN(C)C(=O)Oc1cc(OC(=O)N(C)C)cc(C(O)CNC(C)(C)C)c1 (stereo not given)	inactive
O=C(O)c1c(Cl)ccc2cc(Cl)cnc12	inactive
C=CC(=O)OCCN(C)C	inactive
COc1cccc([C@@]2(O)CCCC[C@@H]2CN(C)C)c1	inactive
COc1cc(CC(C)N)cc(OC)c1OC (stereo not given)	inactive
COc1ccccc1OC	inactive
C=CC1(C)OC(=O)N(c2cc(Cl)cc(Cl)c2)C1=O (stereo not given)	60.8 µM (active) and 54.5 µM (active)
CS(=O)(=O)Cl	inactive
C=CCC1(C(C)CC)C(=O)NC(=O)NC1=O (stereo not given)	inactive
O=c1[nH]c2ccccc2n1C1CCNCC1	inactive
CON(C)C(=O)Nc1ccc(Br)cc1	38.6 µM (active)

SMILES	Potency
CC[C@@H](CO)NC(=O)[C@@H]1C=C2c3cccc4[nH]cc(c34)C[C@H]2N(C)C1	inactive
NC(=O)OCCCc1ccccc1	inactive
C#CCOC(=O)/C=C(C)/C=C/CC(C)CCCC(C)C (stereo not given)	inactive
CCC(=O)c1ccc(Cl)cc1	inactive
C=CCCC#N	inactive
Cc1ccc2cc(C)ccc2c1	inactive
O=C1C2CC=CCC2C(=O)N1SC(Cl)(Cl)Cl (stereo not given)	inactive
N=C(N)[Se]	inactive
COC(=O)c1ccc(CBr)cc1	55.1 µM (active)
COP(=O)(OC)O/C(C)=C/C(=O)N(C)C	inactive
CCC(C)(C#N)N=NC(C)(C#N)CC (stereo not given)	inactive
COc1ccc(C=O)cc1O	inactive
CCNP(=S)(OC)O/C(C)=C/C(=O)OC(C)C (stereo not given)	9.69 µM (active)
O=P(O)(O)CN(CP(=O)(O)O)CP(=O)(O)O	inactive
Cc1cccc2sc3nncn3c12	34.4 µM (active)
O=c1[nH]c2ccccc2o1	inactive
CCOC(=O)N(C)N=O	inactive
OP(O)c1ccccc1	inactive
CC(C)(O)C(Cl)(Cl)Cl	inactive
c1ccc2c(c1)CCNC2	inactive
